PubChem BioAssay (EPA / NIEHS)
Inconclusive results are not listed. Activity calls are given as the source filed them. Rule for the calls, unless noted: active = hit-call score of the fitted dose curve at least 0.9, where 1 is the maximum; inconclusive = response in the unintended direction; inactive = score below 0.9.

Columns and labels:
[1] = read-out: ABC Transporter (ABCB1), ABCB1 (gene 5243); assay: CLD_ABCB1_6hr: CellzDirect (CLD) Gene Expression Assay for ABC Transporter (ABCB1) at 6 hours (AID 2283659);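 note: hits raise ABCB1 transcript above the DMSO vehicle baseline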
Procedure, shortened: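 Primary human hepatocytes (two donor preparations) dosed daily for two days with chemicals at multiple concentrations, 0.2% DMSO vehicle; harvested 6 h post-dose. ABCB1 mRNA induction quantified by qNPA chemiluminescence; gain-of-signal fitted versus DMSO.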

[2] = read-out: xenobiotic metabolism (CYP1A1), CYP1A1 (gene 1543); assay: CLD_CYP1A1_6hr: CellzDirect (CLD) Gene Expression Assay for xenobiotic metabolism (CYP1A1) at 6 hours (AID 2283661);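 for AC50: potency for transcript induction above DMSO vehicle baseline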
Procedure, shortened: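 Primary human hepatocytes from two donors, compound versus 0.2% DMSO vehicle. CYP1A1 mRNA measured 6 h after dosing by quantitative nuclease protection assay with chemiluminescent read-out; induction fitted relative to DMSO, cytotoxicity flagged by microscopy.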

[3] = read-out: xenobiotic metabolism (CYP1A2), CYP1A2 (gene 1544); assay: CLD_CYP1A2_6hr: CellzDirect (CLD) Gene Expression Assay for xenobiotic metabolism (CYP1A2) at 6 hours (AID 2283663);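 for AC50: potency is for induction meaning a rise in mRNA above DMSO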
Procedure, shortened: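 Primary human hepatocytes from two donor preparations, dosed daily with multiple concentrations in 0.2% DMSO and harvested at 6 h. CYP1A2 mRNA induction measured by chemiluminescent qNPA, gain of signal fitted against DMSO; cytotoxicity flagged morphologically.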

[4] = Tanguay_ZF_120hpf_TR_legacy: (Legacy) Oregon State University Tanguay Lab 120 Hour Post-fertilization zebrafish Assay for Touch Response (AID 2283667)
Procedure, shortened: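 5D WT embryos; static exposure to 120 hpf, 28C, sealed/dark; DMSO 0.64% v/v final. TR scored present/absent; dead embryos excluded. Pos ctrl 5uM trimethyltin chloride.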

[5] = CLD_ACTIN_6hr: CellzDirect (CLD) Gene Expression Assay for Baseline Control (Actin) at 6 hours (AID 2283676);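 note: active means increased actin mRNA relative to DMSO vehicle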
Procedure, shortened: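 Primary human hepatocytes dosed with fresh chemical solutions (vehicle 0.2% DMSO), harvested at 6 h. Actin mRNA quantified by quantitative nuclease protection assay with chemiluminescent read-out, as background control relative to DMSO.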

[6] = CCTE_Padilla_ZF_144hpf_TERATOSCORE: (Legacy) CCTE's 144 Hour Post-fertilization zebrafish Assay Teratoscore, Padilla Lab (AID 2283679; active = hit-call score of the fitted dose curve at least 0.9, where 1 is the maximum; inactive = score below 0.9;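 for AC50: zebrafish embryos with chorions exposed by immersion from 6-8 hpf to 5 dpf with daily renewal; teratogenicity score from eye scoring of death hatching and malformations at 144 hpf; higher score means more developmental defects relative to DMSO baseline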)
Procedure, shortened: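 Larvae scored by eye at 144 hpf for death, hatching and malformations after a day in clean Hanks'. Before that, daily-renewed exposure at 80 uM (0.4% DMSO, 26C) from roughly 6-8 hpf through 5 dpf, 4 embryos per chemical.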

[7] = read-out: Cytochrome P450 3A4 (Homo sapiens) (UniProt P08684); assay: CLD_CYP3A4_6hr: CellzDirect (CLD) Gene Expression Assay for xenobiotic metabolism (CYP3A4) at 6 hours (AID 2283680)
Procedure, shortened: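 Primary human hepatocytes (two donor preparations) dosed; CYP3A4 mRNA harvested at 6 h and quantified by qNPA chemiluminescence. Gain of signal fitted against 0.2% DMSO vehicle; cytotoxicity flagged by phase-contrast morphology.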

[8] = read-out: solute carrier (SLC10A1), SLC10A1 (gene 6554); assay: LTEA_HepaRG_SLC10A1: Life Technologies and Expression Analysis (LTEA) Assay for solute carrier (SLC10A1) using HepaRG (AID 2283657; active = hit-call score of the fitted dose curve at least 0.9, where 1 is the maximum; inactive = score below 0.9); conditions: mRNA level, 48 h; actives raise or lower the signal
Procedure, shortened: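 Transcript levels were measured by qRT-PCR after human HepaRG cells received test chemical for 48 hours, up to 100 uM in half-log dilutions. Values come from bidirectional concentration-response fitting relative to 0.5% DMSO vehicle.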

[9] = read-out: matrix metalloproteinase-1 (MMP1), MMP1 (gene 4312); assay: LTEA_HepaRG_MMP1: Life Technologies and Expression Analysis (LTEA) Assay for matrix metalloproteinase-1 (MMP1) using HepaRG (AID 2283658; active = hit-call score of the fitted dose curve at least 0.9, where 1 is the maximum; inactive = score below 0.9); conditions: mRNA level, 48 h; actives raise or lower the signal
Procedure, shortened: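 HepaRG, ~100,000 cells/well, 48 h pre-culture; serum-free induction medium; test chemical 8 conc (max 100 uM, half-log), duplicate, 48 h; 0.5% DMSO; qRT-PCR MMP1, housekeeping-normalized; gain/loss fit vs DMSO.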

[10] = read-out: Broad substrate specificity ATP-binding cassette transporter ABCG2 (Homo sapiens) (UniProt Q9UNQ0); assay: CLD_ABCG2_6hr: CellzDirect (CLD) Gene Expression Assay for ABC Transporter (ABCG2) at 6 hours (AID 2283660)
Procedure, shortened: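 Primary human hepatocytes dosed daily with chemicals at multiple concentrations (0.2% DMSO vehicle), harvested 6 h after dosing. ABCG2 mRNA induction read by quantitative nuclease protection assay (qNPA) chemiluminescence; gain of signal fitted against DMSO baseline.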

[11] = read-out: Cytochrome P450 (CYP24A1_1), CYP24A1 (gene 1591); assay: LTEA_HepaRG_CYP24A1_1: Life Technologies and Expression Analysis (LTEA) Assay for Cytochrome P450 (CYP24A1_1) using HepaRG (AID 2283671; active = hit-call score of the fitted dose curve at least 0.9, where 1 is the maximum; inactive = score below 0.9); conditions: mRNA level, 48 h; actives raise or lower the signal
Procedure, shortened: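 In this test, gene induction or suppression of CYP24A1 in human HepaRG liver cells is measured by qRT-PCR after 48 h chemical treatment (eight concentrations, maximum 100 uM). Values are fitted bidirectionally relative to DMSO.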

[12] = read-out: glucuronosyltransferase (UGT1A1), UGT1A1 (gene 54658); assay: CLD_UGT1A1_6hr: CellzDirect (CLD) Gene Expression Assay for glucuronosyltransferase (UGT1A1) at 6 hours (AID 2283672)
Procedure, shortened: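 Primary human hepatocytes from two donor preparations, dosed with fresh solutions in 0.2% DMSO, harvested at 6 h. UGT1A1 mRNA measured by qNPA chemiluminescence; induction fitted upward versus DMSO.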

[13] = read-out: xenobiotic metabolism (CYP1A1), CYP1A1 (gene 1543); assay: CLD_CYP1A1_24hr: CellzDirect (CLD) Gene Expression Assay for xenobiotic metabolism (CYP1A1) at 24 hours (AID 2283673);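 note: CYP1A1 mRNA level by quantitative nuclease protection with chemiluminescence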
Procedure, shortened: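 Primary human hepatocytes dosed daily with fresh solutions in 0.2% DMSO vehicle. mRNA measured at 24 h by quantitative nuclease protection assay with chemiluminescence; gain-of-signal fit versus DMSO, with morphology-based cytotoxicity flags.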

[14] = read-out: ABC Transporter (ABCB11), ABCB11 (gene 8647); assay: CLD_ABCB11_6hr: CellzDirect (CLD) Gene Expression Assay for ABC Transporter (ABCB11) at 6 hours (AID 2283675);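 note: hits raise ABCB11 mRNA level so AC50 marks induction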
Procedure, shortened: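 Human primary hepatocytes (two donor preparations) given fresh chemical daily at multiple concentrations, vehicle 0.2% DMSO. ABCB11 mRNA induction measured 6 h after dosing by qNPA chemiluminescence versus DMSO; cytotoxicity annotated from morphology.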

[15] = tested on: Thyroperoxidase (TPO), gene 54314; assay: CCTE_Simmons_AUR_rTPO: CCTE's Amplex UltraRed Assay for Thyroperoxidase (TPO) Inhibition, Simmons Lab (AID 2283662);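 for AC50: potency for loss of signal meaning inhibition of peroxidase activity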
Procedure, shortened: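 Endpoint is decreased Amplex UltraRed fluorescence after a 30-min, 37C reaction of rat thyroid microsomes with 300 uM H2O2. Eight test concentrations (5 nM–87.5 uM final) in 0.5% DMSO, three biological replicates each.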

[16] = CCTE_Simmons_CellTiterGLO_HEK293T: Viability Assessment in CCTE's Assays for Thyroperoxidase (TPO) Inhibition, Simmons Lab (AID 2283665);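 for AC50: cells exposed to compound for 24 h before readout; actives reduce ATP signal below DMSO vehicle meaning cytotoxicity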
Procedure, shortened: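 Cytotoxicity counter-screen: human HEK293T cells in low-serum (1% FBS) medium receive test chemical, 5 nM to 87.5 uM final, for 24 h; ATP is quantified by luciferase luminescence.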

[17] = read-out: sulfotransferase (SULT2A), SULT2A1 (gene 6822); assay: CLD_SULT2A_6hr: CellzDirect (CLD) Gene Expression Assay for sulfotransferase (SULT2A) at 6 hours (AID 2283669);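 note: hits raise transcript level above the DMSO vehicle baseline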
Procedure, shortened: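 Primary human hepatocytes from two donor preparations were dosed daily with chemicals or 0.2% DMSO and harvested at 6 h. Transcript induction read by qNPA chemiluminescence, fitted for gain of signal relative to DMSO; morphology-based cytotoxicity annotated.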

[18] = read-out: organic anion transporter (SLCO1B1), SLCO1B1 (gene 10599); assay: CLD_SLCO1B1_6hr: CellzDirect (CLD) Gene Expression Assay for organic anion transporter (SLCO1B1) at 6 hours (AID 2283668);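 note: active means mRNA induction above DMSO baseline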
Procedure, shortened: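 Primary human hepatocytes dosed daily with test chemicals (multiple concentrations) in 0.2% DMSO vehicle; harvested at 6 h. SLCO1B1 mRNA quantified by qNPA chemiluminescence, fitted as gain-of-signal versus DMSO; cytotoxicity from phase-contrast morphology flagged alongside.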

[19] = read-out: Cytochrome P450 2B6 (Homo sapiens) (UniProt P20813); assay: CLD_CYP2B6_6hr: CellzDirect (CLD) Gene Expression Assay for xenobiotic metabolism (CYP2B6) at 6 hours (AID 2283677);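 note: actives raise CYP2B6 transcript above DMSO baseline so AC50 marks an inducer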
Procedure, shortened: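 Primary human hepatocytes dosed with chemicals at multiple concentrations, vehicle 0.2% DMSO; CYP2B6 mRNA induction measured 6 h after dosing by quantitative nuclease protection assay with chemiluminescence, gain of signal fitted relative to DMSO.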

Measured: AC50

Sequence of Cytochrome P450 3A4 (Homo sapiens) (P08684 whole entry, looked up): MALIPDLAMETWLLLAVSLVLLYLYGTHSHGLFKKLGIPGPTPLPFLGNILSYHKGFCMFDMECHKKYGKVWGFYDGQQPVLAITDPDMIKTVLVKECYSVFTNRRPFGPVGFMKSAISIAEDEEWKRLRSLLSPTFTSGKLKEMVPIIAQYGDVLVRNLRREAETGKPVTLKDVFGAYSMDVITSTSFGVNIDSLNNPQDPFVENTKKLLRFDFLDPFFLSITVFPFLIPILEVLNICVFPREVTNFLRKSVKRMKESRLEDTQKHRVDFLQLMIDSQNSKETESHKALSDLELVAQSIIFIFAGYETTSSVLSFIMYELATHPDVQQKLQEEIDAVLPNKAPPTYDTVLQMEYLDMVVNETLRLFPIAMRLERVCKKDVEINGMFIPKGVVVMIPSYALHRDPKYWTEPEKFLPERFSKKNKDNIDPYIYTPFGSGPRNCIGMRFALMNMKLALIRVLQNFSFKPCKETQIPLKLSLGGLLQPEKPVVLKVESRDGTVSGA
Sequence of Broad substrate specificity ATP-binding cassette transporter ABCG2 (Homo sapiens) (Q9UNQ0 whole entry, looked up): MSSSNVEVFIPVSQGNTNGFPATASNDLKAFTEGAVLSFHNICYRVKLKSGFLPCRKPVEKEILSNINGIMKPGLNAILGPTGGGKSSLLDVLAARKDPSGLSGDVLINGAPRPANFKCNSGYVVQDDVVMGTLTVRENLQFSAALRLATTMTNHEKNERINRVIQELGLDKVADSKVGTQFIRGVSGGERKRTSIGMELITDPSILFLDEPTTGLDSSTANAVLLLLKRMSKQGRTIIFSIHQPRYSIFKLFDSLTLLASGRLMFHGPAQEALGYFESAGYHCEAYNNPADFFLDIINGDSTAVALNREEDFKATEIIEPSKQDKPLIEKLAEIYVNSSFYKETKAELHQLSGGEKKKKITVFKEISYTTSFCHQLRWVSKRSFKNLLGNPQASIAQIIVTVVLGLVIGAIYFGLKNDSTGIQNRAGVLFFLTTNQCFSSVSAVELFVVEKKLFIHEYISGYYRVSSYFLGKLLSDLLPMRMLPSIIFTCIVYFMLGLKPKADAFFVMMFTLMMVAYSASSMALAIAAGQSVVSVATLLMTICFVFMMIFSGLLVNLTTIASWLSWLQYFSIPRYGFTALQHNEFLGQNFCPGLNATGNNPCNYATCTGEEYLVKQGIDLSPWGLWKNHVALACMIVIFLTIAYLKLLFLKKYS

CNC(=O)N(C)c1nnc(C(C)(C)C)s1
active: [2] 0.00579 µM
inactive: [1] | [3] | [4] | [5] | [6] | [7]

Nc1c(Cl)c(Cl)nc(C(=O)O)c1Cl
active: [2] 20 µM | [3] 33 µM
not listed: [1] | [7] | [15] | [16] | [17] | [18] | [19]
inactive: all other assays above

COP(=S)(OC)Oc1ccc([N+](=O)[O-])c(C)c1
active: [2] 1.22 µM | [15] 5.57 µM | [3] 3.34 µM | [6] 50 µM
inactive: [1] | [16] | [4] | [17] | [12] | [14] | [5] | [7]

CO/N=C(/C1=NOCCO1)c1ccccc1Oc1ncnc(Oc2ccccc2Cl)c1F
inactive: [1] | [10] | [4] | [18] | [17] | [13] | [14] | [5] | [7]
active: [6] 0.182 µM

Cc1cnc(C2=NC(C)(C(C)C)C(=O)N2)c(C(=O)O)c1 (configuration not stated)
inactive: [10] | [2] | [15] | [3] | [16] | [4] | [17] | [5] | [6] | [7]

O=C(Nc1ccccc1-c1ccc(Cl)cc1)c1cccnc1Cl
inactive: [1] | [4] | [17] | [14] | [5]
active: [2] 2.46 µM | [3] 2.34 µM | [19] 0.504 µM | [6] 3.12 µM

CC1(C)CCC(=Cc2ccc(Cl)cc2)C1(O)Cn1cncn1 (configuration not stated)
active: [2] 0.00693 µM | [6] 253 µM
inactive: [1] | [10] | [3] | [4] | [18] | [17] | [14] | [5] | [7]

COP(=S)(OC)SCn1nnc2ccccc2c1=O
active: [2] 6.49 µM | [15] 6.68 µM | [3] 5.35 µM | [16] 53.8 µM | [6] 15.2 µM | [7] 0.975 µM
inactive: [10] | [4] | [17] | [14] | [5]
